Screens deposited in PubChem by National Center for Advancing Translational Sciences (NCATS).
The sample as a whole holds a higher share of hits than the screen did.
HT1080NT lethal: qHTS for induction of synthetic lethality in tumor cells producing 2HG: qHTS for the HT-1080-NT fibrosarcoma cell line | HT-1080-NT fibrosarcoma viability, CellTiter-Glo ATP luminescence, 48 h | Potency, µM (highest dose often 46.1 µM), for the others: at the highest dose activity, negative = less viability, hits mostly cytotoxic | hit rate 1.6% among 360,000;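 note: NT is the 2HG producing partner of a matched IDH1 knockdown line; potency is the fitted concentration of half-maximal effect; 0% = DMSO-treated cells and -100% = media-only wells without cells; nearly all actives have a fitted effect of over 55% in size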
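HT-1080-NT fibrosarcoma cells (2HG-overproducing), 750 cells/well in RPMI with 5% FBS, dosed after 2 h and incubated 48 h at 37C. CellTiter-Glo luminescence normalized to DMSO and no-cell wells; concentration-response curves fitted and classed.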
HT1080 IDH1KD tx: qHTS for induction of synthetic lethality in tumor cells producing 2HG: qHTS for the HT-1080-IDH1KD cell line; AID 686971, 2013; HT-1080 IDH1 knockdown viability, ATP luminescence, 48 h; hit rate 2% among 360,000; Potency, µM (highest dose often 46.1 µM), for inactives: top-dose activity, negative = toxicity, most hits filed as cytotoxic;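 note: potency is the fitted concentration of half-maximal effect; 0% = DMSO wells and -100% = cell-free medium wells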
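% activity derives from luminescence (CellTiter-Glo), normalised to DMSO and no-cell wells. HT-1080-IDH1KD cells, 750/well, had 48 h compound exposure at 37 °C.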
TDP1 cell CPT: qHTS for Inhibitors of human tyrosyl-DNA phosphodiesterase 1 (TDP1): qHTS in cells in presence of CPT | chicken DT40 Tdp1-/-;hTDP1 cells + 20 nM CPT, ATP luminescence, 48 h | Potency, µM (titrated, usually from 46.2 µM), without a hit: top-dose activity change, negative = growth inhibition, actives largely listed as inhibitors | hit rate 12% among 420,000 | AID 686979, 2013; note: potency is the fitted concentration of half-maximal effect; nearly all actives have a fitted effect of over 55% in size
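Cell growth measured by CellTiter-Glo luminescence after a minimum 48 h, 37 C compound exposure with 20 nM CPT in Tdp1-knockout DT40 cells stably expressing hTDP1, seeded 400/well; qHTS titration format.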
IL-1B inflam inh: qHTS for Inhibitors of Inflammasome Signaling: IL-1-beta AlphaLISA Primary Screen. THP-1 LPS/ATP IL-1B secretion, AlphaLISA, 16 h; hits give low values. activity change, % at 57.5 µM. hit rate 4.7% among 360,000; in the data active = activity change below about -50%; inconclusive = mostly about -30% to -49%
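Secreted IL-1B measured by AlphaLISA bead assay after 16 h compound exposure of THP-1 cells; compounds (final up to 57.5 uM) added 1 h before LPS (250 ng/mL) and ATP (1.25 mM) stimulation; lower signal means less secretion.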
12-LOX inh: Primary qHTS assay for inhibitors of human arachidonate 12S-lipoxygenase (ALOX12): Round 2; Polyunsaturated fatty acid lipoxygenase ALOX12 (Homo sapiens), P18054; purified 12hLO, xylenol orange hydroperoxide absorbance; Potency, µM (highest dose often 108 µM), for inactives: at the top dose activity change, negative = inhibition, actives largely listed as inhibitors; hit rate 1.1% among 580,000; AID 1671190, 2021; note: potency is the fitted concentration of half-maximal effect
Target sequence (P18054 whole entry, looked up): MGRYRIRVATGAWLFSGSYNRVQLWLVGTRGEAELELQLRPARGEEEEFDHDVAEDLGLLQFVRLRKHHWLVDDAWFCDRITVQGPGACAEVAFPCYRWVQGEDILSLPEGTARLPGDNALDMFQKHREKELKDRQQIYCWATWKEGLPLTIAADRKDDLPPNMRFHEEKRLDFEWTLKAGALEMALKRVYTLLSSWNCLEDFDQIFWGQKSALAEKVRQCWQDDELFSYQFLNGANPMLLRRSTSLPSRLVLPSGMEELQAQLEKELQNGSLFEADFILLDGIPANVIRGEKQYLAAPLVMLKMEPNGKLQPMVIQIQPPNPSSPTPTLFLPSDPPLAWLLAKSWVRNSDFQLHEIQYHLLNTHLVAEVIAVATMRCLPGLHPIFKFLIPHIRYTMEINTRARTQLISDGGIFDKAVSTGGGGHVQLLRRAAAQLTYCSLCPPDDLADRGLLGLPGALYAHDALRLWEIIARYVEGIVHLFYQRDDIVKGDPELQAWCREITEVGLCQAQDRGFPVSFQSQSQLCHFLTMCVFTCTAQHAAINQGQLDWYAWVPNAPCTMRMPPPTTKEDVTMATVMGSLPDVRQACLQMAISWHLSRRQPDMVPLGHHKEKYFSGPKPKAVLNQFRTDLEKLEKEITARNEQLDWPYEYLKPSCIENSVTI
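Purified human 12hLO at 150 nM in 25 mM Hepes, 0.01% Triton X-100, pH 7.0, preincubated 15 min at room temperature with compound. Reaction started with 40 uM arachidonic acid, 30 min at room temperature. Hydroperoxide measured by Fe-xylenol orange, 573/405 nm absorbance ratio.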
TDP1 cell noCPT: qHTS for Inhibitors of human tyrosyl-DNA phosphodiesterase 1 (TDP1): qHTS in cells in absence of CPT; DT40 Tdp1-/- hTDP1 cells, no CPT, ATP luminescence, 48 h; Potency, µM (highest dose often 46.2 µM), without a hit: top-dose activity change, negative = growth inhibition, hits mostly inhibitors; hit rate 15% among 420,000; AID 686978, 2013; note: potency is the fitted concentration of half-maximal effect; nearly all actives have a fitted effect of over 55% in size
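Cells were dispensed at 400 per well, compounds added by pin tool, plates incubated ≥48 hr at 37 °C, then CellTiter-Glo added for 30 min at room temperature before luminescence reading. Line: DT40 Tdp1-/- complemented with hTDP1; camptothecin omitted.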
* = called active by the depositor; ? = inconclusive; nt = no result shown; [ ] = dose if it differs, or a comment. Unless noted, calls come from the whole dose curve; as a rule, active = well fitted curve in the direction sought with a large enough effect; inconclusive = small, poorly fitted or top-dose-only effect, or another doubt; inactive = no such curve, though single readings can be large; an effect the other way counts as inactive or inconclusive. Unless noted, % is set by controls: 0 for no effect and ±100 for the full control effect.

SMILES	HT1080NT lethal	HT1080 IDH1KD tx	TDP1 cell CPT	IL-1B inflam inh	12-LOX inh	TDP1 cell noCPT
O=C(CC(Nc1cccc(Cl)c1Cl)C(=O)O)c1ccccc1 (stereo not given)	-17%	0%	-22%	37	-5%	12%
O=C(Nc1ccc2[nH]ncc2c1)c1nn(-c2ccccc2)c(=O)c2ccccc12	nt	nt	nt	nt	8%	nt
O=[N+]([O-])c1ccc(NCCCN2CCOCC2)c([N+](=O)[O-])c1	-20%	-4%	24%	-5	3%	-24%
Cc1ccc(CNC(=O)c2oc3c(c2C)-c2nn(Cc4ccc(Cl)cc4)cc2CC3)cc1	nt	nt	10µM*	nt	?	9.2µM*
CCc1ccc(-n2c(=O)c3cccnc3n2CC(=O)Nc2cc(OC)ccc2OC)cc1	nt	nt	?	nt	-2%	?
CCOc1ccc(-c2c(C)nn3c(C)c(C(=O)NCc4ccc(Cl)cc4)cnc23)cc1OCC	nt	nt	1.2µM*	nt	-23%	1.6µM*
CN1CCCN(C(=O)[C@@H]2C[C@@H](Sc3nc4ccccc4[nH]3)CN2Cc2ccc(-c3ccccc3)cc2)CC1	nt	nt	10%[9.04 µM]	nt	?	?
O=C(CN1C2=NCCCN2c2ccccc21)c1ccc(Cl)cc1Cl	-18%	-28%	21µM*	-19	-9%	15µM*
N#CC1=C(SCc2ccc(C#N)cc2)NC(=O)C(C#N)C12CCCCC2 (stereo not given)	nt	nt	nt	nt	-5%	nt
Oc1c(Br)cc(Br)cc1C=Nc1cccnc1	-10%	-5%	?	10	?	21µM*
FC(F)(F)c1cccc(NC(=S)Nc2ccc(Cl)c(Cl)c2)c1	?	?	?	-87*	0%	13µM*
Cc1ccccc1Cc1c(C)nc(N2CCN(Cc3ccccc3)CC2)[nH]c1=O	nt	nt	nt	nt	-24%	nt
O=C(Nc1nnc(Cc2ccccc2)s1)c1ccccc1	-2%	-10%	-15%	15	0%	-24%
COc1ccc(C#CCN(Cc2ccc(OC)cc2OC)C(N)=NC(=O)CCc2ccccc2)cc1	nt	nt	nt	nt	39%	nt
Cc1ccc(Cl)cc1N(C(=O)c1csnn1)C(C(=O)NC1CCCC1)c1ccco1 (stereo not given)	16%	0%	0%	-14	2%	-12%
CN(Cc1ccc(F)cc1)C(=O)c1cccc(S(=O)(=O)N2CCN(Cc3ccccc3)CC2)c1	-23%	-9%	21µM*	-61*	?	13µM*
CC(C)NC(=O)COc1ccc(OCc2ccccc2)cc1	-9%	-12%	?	23	-6%	29µM*
Fc1cccc(F)c1CSc1nc2ccccc2[nH]1	14%	-1%	-4%	4	0%	-11%
CCOC(=O)N1CCC(NC(=O)c2cnn(-c3cccc(C)c3)c2-n2cccc2)CC1	nt	nt	16µM*	nt	-28%	18µM*
CC(C)c1cc(C(C)C)c(S(=O)(=O)N2CCNCC2)c(C(C)C)c1	?	?	?	-81*	108%	?
COc1ccc(-c2cc(C(=O)N/N=C/c3cc(OC)c(OC)cc3OC)c3ccccc3n2)cc1	-2%	-21%	10µM*	-7	91%	9.2µM*
COc1ccccc1CNc1nc2ccccc2nc1NS(=O)(=O)c1cccc2nsnc12	nt	nt	nt	nt	1%	nt
O=C(c1ccccc1)N1CC(Oc2ccc(F)c(F)c2)C1	nt	nt	nt	nt	0%[12.5 µM]	nt
Cc1cc(C)cc(N2C(N)=NC(N)=NC2c2ccccc2F)c1 (stereo not given)	-7%	?	?	-28	0%	0.65µM*
CC(=O)c1c[nH]c(C(=O)OCc2cc(=O)oc3cc(C)ccc23)c1	nt	nt	nt	nt	-51%	nt
SMILES	HT1080NT lethal	HT1080 IDH1KD tx	TDP1 cell CPT	IL-1B inflam inh	12-LOX inh	TDP1 cell noCPT
O=S(=O)(NC1CCCCCC1)c1cccc(Cl)c1	-6%	-18%	?	?	-57%	?
CC(C)OC(=O)c1c(-c2ccccc2)c(-c2ccccc2)nn(C)c1=O	nt	nt	?	nt	1%	21µM*
CC(C)Cc1ccc(S(=O)(=O)N2CCN(Cc3noc(CCC(=O)N4CCCCC4)n3)CC2)cc1	nt	nt	?	nt	-26%	21µM*
CCCC/C(C)=N/NC(=O)CN(c1ccc(Br)cc1)S(=O)(=O)c1ccccc1	1%	2%	-17%	-12	15%	4%
CC(C)(C)c1nc(CSc2n[nH]c(-c3ccccc3Br)n2)no1	nt	nt	nt	nt	72%	nt
Cc1cc(C)nc(NNC2=CC(=[N+]3CCCC3)CCC2)n1	-1%	-5%	-21%	-10	-15%	?
O=C(CNCc1ccc(Cl)cc1)N1CCc2ccccc2C1	11%	14%	-16%	-20	32µM*	-6%
C[C@]1(C(=O)NCCCNc2ncc(C(F)(F)F)cc2Cl)C=C[C@@H](Cc2ccccc2)N1C(=O)c1ccccc1	-19%	-21%	?	?	nt	26µM*
COc1ccc(Cc2nnc(SCC(=O)Nc3ccccc3C#N)o2)cc1	-4%	19%	-12%	-4	483%	-5%
O=C(c1ccc2c3c(cccc13)CC2)C1CCCN(Cc2ccncc2)C1 (stereo not given)	13µM*	-6%	13µM*	?	-15%	9.2µM*
CC(NC(=O)c1[nH]c2ccc(F)cc2c1Cl)c1cccc(F)c1 (stereo not given)	nt	nt	nt	nt	-26%	nt
CCOc1ccc(CCNC(=O)c2nn(C)c3c2CS(=O)(=O)c2ccccc2-3)cc1OCC	11%	0%	23µM*	?	4%	?
COC(=O)c1ccc(OCc2ccc(C#N)cc2F)c(OC)c1	nt	nt	nt	nt	6%	nt
COc1ccc(C(=O)NCc2nnc(SCC(=O)c3ccc(F)cc3)n2C)cc1OC	-4%	2%	-16%	2	-18%	-24%
Cc1cccc(N2CC(C(=O)Nc3cccc(S(=O)(=O)N4CCCCC4)c3)CC2=O)c1C (stereo not given)	-22%[9.24 µM]	-14%	18µM*	-51*	1%	?
C=CCn1c(=O)c(C(=O)Nc2cc(C)ccn2)c(O)c2ccccc21	?	22%	29µM*	0	9%	26µM*
CC(C)c1ccc(NC(=S)NC2CCN(Cc3ccccc3)CC2)cc1	?	?	?	-89*	?	23µM*
Cc1ccc(S(=O)(=O)N/N=C/c2ccccc2O)cc1	-7%	6%	-17%	50	11%	8%
